# Source: PubChem (National Center for Advancing Translational Sciences (NCATS))
# FLuc inh: inhibitors of firefly (Photinus pyralis) luciferase. Potency, µM (highest dose often 115 µM), most hits filed as inhibitors. purified P. pyralis luciferase, luminescence, biochemical. hit rate 2.5% among 76,000; further: nearly all actives have a fitted effect of over 65% in size
# Target sequence (P08659 whole entry, looked up): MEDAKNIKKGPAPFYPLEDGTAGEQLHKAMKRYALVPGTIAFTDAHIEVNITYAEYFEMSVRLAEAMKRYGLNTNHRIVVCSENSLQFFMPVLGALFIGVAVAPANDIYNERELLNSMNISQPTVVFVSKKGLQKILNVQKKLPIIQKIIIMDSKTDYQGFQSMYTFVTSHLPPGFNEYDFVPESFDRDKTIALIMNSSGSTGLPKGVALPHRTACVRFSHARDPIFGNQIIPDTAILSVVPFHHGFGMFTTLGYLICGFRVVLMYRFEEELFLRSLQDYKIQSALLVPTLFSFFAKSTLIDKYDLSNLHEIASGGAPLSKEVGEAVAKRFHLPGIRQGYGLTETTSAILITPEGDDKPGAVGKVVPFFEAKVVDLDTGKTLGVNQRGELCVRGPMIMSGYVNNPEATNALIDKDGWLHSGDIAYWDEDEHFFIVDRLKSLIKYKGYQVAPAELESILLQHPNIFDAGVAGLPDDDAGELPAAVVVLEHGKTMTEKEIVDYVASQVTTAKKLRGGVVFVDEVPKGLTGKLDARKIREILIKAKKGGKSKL
#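 Cell-free enzyme assay, 10nM P. pyralis luciferase, luciferin and ATP each at 10uM. Inhibition profiled over a 6-point titration, read as luminescence.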
# hNpr1 antagonist: human Npr1 receptor antagonism; P16066; HEK293 hNpr1 GloSensor cGMP, ANP-stimulated luminescence; Potency, µM (doses to about 46.3 µM), most hits filed as inhibitors; hit rate 1.6% among 76,000; AID 1347048; calls by dose curve; further: nearly all actives have a fitted effect of over 60% in size
#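 Compound pre-incubated 30 min at room temperature on GloSensor-loaded HEK293 cells stably carrying hNpr1 and the pGS-40F cGMP biosensor. Stimulation uses hNppA at 0.1 nM final; luminescence is taken at baseline and 20 min post-agonist.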
# HEK293 tox: cytotoxic compounds in HEK 293 cells. HEK 293 viability, ATP luminescence (CellTiter-Glo), 48-72 h. Potency, µM (series often up to 115 µM), most hits filed as inhibitors. hit rate 6.6% among 94,000; further: nearly all actives have a fitted effect of over 60% in size
#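 Read-out: CellTiter-Glo ATP luminescence. Cells: HEK 293, 250 cells/well. Exposure: 48 or 72 hr, 37 degree Celsius.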
# HEK293 viab: cell viability loss counter-screen | HEK-293-SNCA-luc viability, GF-AFC fluorescence, 24 h | Potency, µM (doses to about 57.1 µM), actives largely listed as cytotoxic | hit rate 0.12% among 150,000 | AID 1671193; further: nearly all actives have a fitted effect of over 30% in size
#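 HEK-293-SNCA-luc cells (1500/well) plated 24 h, then exposed 24 h to a dilution series; GF-AFC added 30 min at 37C, fluorescence 405/540 nm; normalised to medium-only and DMSO wells, Hill fit.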
# SNCA expr inhib: inhibitors of alpha-synuclein (SNCA) gene expression | Potency, µM (top dose mostly 57.2 µM), usual class: inhibitors | AID 1671194 | hit rate 0.17% among 140,000 | HEK-293 SNCA-luciferase knock-in, luminescence, 24 h; further: nearly all actives have a fitted effect of over 45% in size
# NIH3T3 tox: NIH 3T3 cell cytotoxicity. NIH 3T3 viability, CellTiter-Glo ATP luminescence, 48-72 h. Potency, µM (doses to about 96.7 µM), hits mostly inhibitors. hit rate 4.3% among 94,000. AID 1345082; further: nearly all actives have a fitted effect of over 55% in size
#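 First NIH 3T3 cells are plated at 400 cells/well; next compound is pinned in; then plates incubate 48 or 72 hr at 37 °C; finally CellTiter-Glo is added and luminescence read after 10 min.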
# A number is an active result; 0 = inactive; ? = inconclusive; - = no result shown; ! = not confirmed by another sample; [ ] = dose if it differs, or a comment. Shown are actives, neighbours in structure and some others; about 7.4% of the full set was active somewhere. Unless noted, the call rests on the fitted dose curve; in most records, active means well fitted curve in the direction sought with a large enough effect; inconclusive means small, poorly fitted or top-dose-only effect, or another doubt; inactive means no such curve, though single readings can be large; an effect the other way counts as inactive or inconclusive.
SMILES,FLuc inh,hNpr1 antagonist,HEK293 tox,HEK293 viab,SNCA expr inhib,NIH3T3 tox
Cc1ccc(C(=O)N2CCCC(C(=O)N3CCC4(CC3)CC(=O)Nc3ccccc3O4)C2)cc1 (stereo not given),-,-,?,0,0,0
Cc1ccc(C(=O)N2CCc3nc(C(C)C)nc(-c4ccc(Cl)cc4)c3CC2)cc1,-,-,79.4µM,0,0,?
O=C(Cc1c[nH]c2ncc(-c3ccccc3)cc12)NCC1CCOCC1,0,0,79µM,0,0,?
O=C(NCCCNc1nc(Nc2cccc(CN3CCOCC3)c2)ncc1C1CC1)C1CCC1,-,-,-,0,-,-
O=C(Nc1ccc2c(c1)OCO2)c1cc(-c2ccc(Br)cc2)on1,-,-,-,0,0,-
Cc1nn2c(c1-c1ccccc1Oc1ccccc1)N(C(=O)c1cccc(C#N)c1)CCC2,0,0,70.8µM,0,0,?
O=C(NCc1ccccn1)c1ccc2nnc(C3CC3)n2c1,-,-,0,0,0,0
Cc1noc2c(NCCCn3ccnc3)cc(-c3ccccc3)nc12,0,0,?,?,0,11µM
COc1cccc(NC(=O)Cc2c[nH]c3ncc(-c4ccccc4C)cc23)c1,0,?,71µM,0,?,?
Cc1cnc(CC2CCNC2)n1C(C)C (stereo not given),0,0,0,0,0,0
Cc1ccc([S+](=O)([O-])N2CCCC(C(=O)N3CCC4(CC3)CC(=O)Nc3ccccc3O4)C2)cc1 (stereo not given),-,-,35µM,0,0,?
COc1cccc(CN2Cc3cc(NC(=O)c4ccccc4)ccc3OC(C)C2=O)c1OC (stereo not given),0,0,?,0,0,?
CCN1c2cc(C(=O)Nc3ccc(Cl)c(F)c3)ccc2C(=O)N2CCCCC21 (stereo not given),0,0,35.5µM,0[12.5 µM],0,?
O=C1CC2(CCN(Cc3ccc(C(F)(F)F)cc3)CC2)Oc2ccccc2N1,0,0,44.7µM,0,0,?
CC1=C[C@@H](CC#N)[C@H](C(C)C)C[C@H]1CC(=O)NCc1ccc(F)cc1,0,0,89µM,0,0,?
CC(=O)N1CCN(C[C@@H]2C=C(C)[C@H](Cc3nnc(-c4cccnc4)o3)C[C@H]2C(C)C)CC1,0,0,?,0,0,?
O=C(Nc1ccc2c(c1)OCCO2)N1CCN(C(=O)N2CC3CC(C2)[C@H]2CCCC(=O)N2C3)CC1 (stereo not given in full),0,0,0,0,0,0
O=S(=O)(c1cc(F)cc(F)c1)N1CCCC(Cn2c(C3CC3)nc3cccnc32)C1 (stereo not given),0,0,?,0,0,39.8µM
O=C(c1nc(-c2ccc(Cl)cc2Cl)c2cnccn12)N1CCN(c2ncccn2)CC1,-,-,0,0,0,0
CN1CCN(C(=O)c2cc(-c3cc(Cl)cc(Cl)c3)c3nncn3n2)CC1,-,-,0,0[12.5 µM],0,0
O=C(Cc1cccc(O)c1)N1CC(CNc2ccccc2)C2(C1)CN(c1ccccc1)C2 (stereo not given),0,0,31.6µM,?,?,22.4µM
O=C(CCC[C@H]1NC[C@@H]2C[C@H]1CN(Cc1ccccc1)C2)Nc1ccc(N2CCOCC2)cc1,?,0,0,0,0,0
COc1cccc(C(=O)N2CCOc3ccc(CN4CCc5ccccc5C4)cc3C2)c1,0,0,45µM,0,0,?
COc1ccc(CNC(=O)c2nc3cccnc3n(Cc3ccc(OC)cc3)c2=O)cc1,-,-,79µM!,0[12.5 µM],0,?
COc1ccc(CN2C=C(C(=O)OCc3nc(-c4ccc(F)cc4)no3)C(C)=NS2(=O)=O)cc1,0,?,?,0,?,?
SMILES,FLuc inh,hNpr1 antagonist,HEK293 tox,HEK293 viab,SNCA expr inhib,NIH3T3 tox
Cc1nn2c(c1-c1ccccc1Oc1ccccc1)N(C(=O)Cc1ccccc1)CCC2,0,?,79.4µM,0,0,?
Cc1ccc(S(=O)(=O)NC[C@H]2O[C@@H](CO)[C@@H](O)[C@H]2N2CCN(c3ccc(F)cc3)CC2)cc1,0,0,?,0,0,0
CCC(=O)N1Cc2ccccc2CC2(CCCN(C)C2)C1 (stereo not given),-,-,79µM,0,0,?
C[C@@H]1C(=O)O[C@H]2[C@H]1CC[C@@]1(C)Cc3sc(NC(=O)NC4CCCCC4)nc3[C@@H](C)[C@H]21,?,0,?,0,0,0
C1=C(c2nc(-c3cccc4[nH]ncc34)cc3c2ccn3Cc2cccnc2)CCOC1,0,0,89µM,?,0,?
COc1ccccc1N1CCN(C(=O)Cn2c(C)cc3nc4n(c(=O)c32)CCCCC4)CC1,0,0,?,0,0,28µM
COc1ccc(CC(=O)NC2CCN(C(=O)c3ccc(-c4ccccc4OC)cc3)CC2)cc1,-,-,?,0[12.5 µM],0,40µM
CSc1ccc(CNC(=O)c2noc(-c3ccc(F)cc3)n2)cc1,28.2µM,0,0,0,0,?
COc1ccc(-c2nc(C(C)C)nc3c2CCN(C(=O)Nc2ccc(Cl)cc2)CC3)cc1,0,0,?,?,0,35.5µM
CNC(=O)[C@H]1C[C@]2(CCCCN(CCO)C2=O)N(C(=O)Cc2cccs2)[C@H]1c1ccco1,-,-,35.5µM,-,-,?
COc1ccc(-c2nc(C(C)C)nc3c2CCN(C(=O)C(C)(C)C)CC3)cc1,0,0,?,0,0,0
O=S(=O)(Nc1cccc(-c2ccc(N3CCCCC3)nn2)c1)c1ccc(F)cc1F,-,-,-,0,0,-
O=C(Cn1c(=O)oc2ccccc21)N[C@@H]1CCOC[C@H]1Oc1ccccn1,0,0,0,0,0,0
COc1ccc(OC)c(C(O)Cn2ccn3nc(-c4ccc(C(C)C)cc4)cc3c2=O)c1 (stereo not given),?,?,31.6µM,0,0,0
O=C([C@H]1C[C@H](Oc2ccccc2)CN1C(=O)c1ccccc1)N1CCOCC1,0,0,0,0,0,0
COc1ccc(-c2cn(C)c(=O)n3cc(CN4CCNC(=O)C4)nc23)c(C(F)(F)F)c1,0,0,?,0,0,?
CCCS(=O)(=O)NCC(=O)N1CCCCCCNC(=O)CC1c1ccccc1 (stereo not given),0,0,0,0,0,0
CCCOc1nccnc1NC1CCN(C(=O)c2ccncc2)CC1,0,0,0,0,0,0
Cc1ccsc1C(=O)N1CCOc2ccc(CN3CCc4ccccc4C3)cc2C1,0,0,35µM,0,0,?
COc1ccc(-n2nc(C3CCCN(Cc4cccc5ccccc45)C3)[nH]c2=O)cc1 (stereo not given),0,0,?,0,0,?
COc1ccccc1CN1CC[C@H](c2nc3ccc(C(F)(F)F)cc3[nH]2)C1,0,0,32µM,0,?,28µM
COC(=O)C(Cc1ccccc1)NC(=O)c1ccccc1 (stereo not given),-,-,-,0,-,-
